Results as given in PubChem BioAssay (NCI).
Compounds without any hit were thinned out: in the full panel of roughly 83,000, 20% have a hit.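 Negative percent growth values reflect cell death: -40 means 40% of the cells present at the start died, and -100 means all died.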 Activity calls are given as the source filed them. Rule for the calls: active = growth percent below 10; inactive = the rest.

How the values were obtained:
Test in all cases: NCI-60 one-dose screen, 48 h (100 = growth as untreated, 0 = no growth, -100 = all killed)
DU-145 prostate = tested on: DU-145 prostate
K-562 leukemia = tested on: K-562 leukemia
MALME-3M melanoma = tested on: MALME-3M melanoma
MDA-MB-231 breast = tested on: MDA-MB-231 breast
RXF 393 renal = tested on: RXF 393 renal
SF-268 CNS = tested on: SF-268 CNS
SF-295 CNS = tested on: SF-295 CNS
SF-539 CNS = tested on: SF-539 CNS
UACC-257 melanoma = conditions: 10 µM unless noted
M14 melanoma = tested on: M14 melanoma
HCT-15 colon = conditions: 10 µM unless noted
HT29 colon = tested on: HT29 colon
SNB-75 CNS = tested on: SNB-75 CNS
SNB-19 CNS = tested on: SNB-19 CNS
U251 CNS = conditions: 10 µM unless noted
PC-3 prostate = tested on: PC-3 prostate
SK-MEL-5 melanoma = tested on: SK-MEL-5 melanoma
UACC-62 melanoma = tested on: UACC-62 melanoma
LOX IMVI melanoma = conditions: 10 µM unless noted
SK-MEL-28 melanoma = tested on: SK-MEL-28 melanoma

Measured: growth

N#CSCc1c(Cl)cccc1Cl
inactive: DU-145 prostate; 10 µM unless noted 21% | K-562 leukemia; 10 µM unless noted 83.8% | MALME-3M melanoma; 10 µM unless noted 47.1% | MDA-MB-231 breast; 10 µM unless noted 80.4% | RXF 393 renal; 10 µM unless noted 50.1% | SF-268 CNS; 10 µM unless noted 53.3% | SF-295 CNS; 10 µM unless noted 94.8% | SF-539 CNS; 10 µM unless noted 88.5% | UACC-257 melanoma 79.5% | HCT-15 colon 14.6% | HT29 colon; 10 µM unless noted 12% | SNB-75 CNS; 10 µM unless noted 96.4% | SNB-19 CNS; 10 µM unless noted 90.2% | U251 CNS 91.8% | PC-3 prostate; 10 µM unless noted 76.2% | SK-MEL-5 melanoma; 10 µM unless noted 87.5% | UACC-62 melanoma; 10 µM unless noted 88.5% | LOX IMVI melanoma 49.9%
active: M14 melanoma; 10 µM unless noted 9.86%

COc1ccc(-c2cscc2N)cc1
inactive: DU-145 prostate; 10 µM 83.3% | DU-145 prostate; 100 µM 69.8% | K-562 leukemia; 10 µM 54.4% | K-562 leukemia; 100 µM 22.9% | MALME-3M melanoma; 10 µM 138% | MALME-3M melanoma; 100 µM 66.9% | MDA-MB-231 breast; 10 µM 55.3% | MDA-MB-231 breast; 100 µM 50.8% | RXF 393 renal; 10 µM 106% | RXF 393 renal; 100 µM 89.5% | SF-268 CNS; 10 µM 91% | SF-268 CNS; 100 µM 41.3% | SF-295 CNS; 10 µM 54.1% | SF-295 CNS; 100 µM 40.9% | SF-539 CNS; 10 µM 78.7% | SF-539 CNS; 100 µM 44.3% | UACC-257 melanoma 41.2% [100 µM] | M14 melanoma; 10 µM 76.1% | M14 melanoma; 100 µM 43.4% | HT29 colon; 10 µM 97.7% | HT29 colon; 100 µM 52% | SNB-75 CNS; 10 µM 88.8% | SNB-75 CNS; 100 µM 51.9% | SNB-19 CNS; 10 µM 82.9% | SNB-19 CNS; 100 µM 57.6% | SK-MEL-5 melanoma; 10 µM 48.8% | SK-MEL-5 melanoma; 100 µM 33.1% | UACC-62 melanoma; 10 µM 43.4% | LOX IMVI melanoma 45.7% | SK-MEL-28 melanoma; 10 µM 96.4% | SK-MEL-28 melanoma; 100 µM 51.4%
active: UACC-62 melanoma; 100 µM -9.3%

O=C(/C=C\c1ccccc1)N1c2ccccc2CC1c1c[nH]c2ccccc12 (stereo not drawn)
inactive: DU-145 prostate; 10 µM unless noted 89.7% | K-562 leukemia; 10 µM unless noted 65.9% | MALME-3M melanoma; 10 µM unless noted 85.4% | MDA-MB-231 breast; 10 µM unless noted 60.8% | RXF 393 renal; 10 µM unless noted 93.4% | SF-268 CNS; 10 µM unless noted 75.2% | SF-295 CNS; 10 µM unless noted 68.7% | SF-539 CNS; 10 µM unless noted 95.1% | UACC-257 melanoma 88.8% | M14 melanoma; 10 µM unless noted 71.6% | HCT-15 colon 55.7% | HT29 colon; 10 µM unless noted 21.8% | SNB-75 CNS; 10 µM unless noted 62.4% | SNB-19 CNS; 10 µM unless noted 85.8% | U251 CNS 74.1% | PC-3 prostate; 10 µM unless noted 53.6% | SK-MEL-5 melanoma; 10 µM unless noted 87.6% | UACC-62 melanoma; 10 µM unless noted 48.9% | LOX IMVI melanoma 67.9%

O=C1C2=C(Nc3cc([N+](=O)[O-])ccc3N2)OC1c1c2ccccc2cc2ccccc12 (stereo not drawn)
inactive: DU-145 prostate; 10 µM unless noted 74.6% | K-562 leukemia; 10 µM unless noted 21.6% | MALME-3M melanoma; 10 µM unless noted 97.9% | MDA-MB-231 breast; 10 µM unless noted 65.8% | RXF 393 renal; 10 µM unless noted 65.1% | SF-268 CNS; 10 µM unless noted 33.2% | SF-295 CNS; 10 µM unless noted 57.5% | SF-539 CNS; 10 µM unless noted 58.8% | UACC-257 melanoma 74.4% | M14 melanoma; 10 µM unless noted 70.1% | HCT-15 colon 20.5% | HT29 colon; 10 µM unless noted 51.4% | SNB-75 CNS; 10 µM unless noted 52.4% | SNB-19 CNS; 10 µM unless noted 40.2% | U251 CNS 31.4% | PC-3 prostate; 10 µM unless noted 20.5% | SK-MEL-5 melanoma; 10 µM unless noted 56.7% | UACC-62 melanoma; 10 µM unless noted 44.6% | LOX IMVI melanoma 38.1% | SK-MEL-28 melanoma; 10 µM unless noted 77.5%

CN(C)C(=O)c1ccc(SC(=S)NCc2ccccc2)cc1
active: K-562 leukemia; 100 µM 3.9% | MALME-3M melanoma; 100 µM -12.7% | RXF 393 renal; 100 µM -72.4% | SF-539 CNS; 100 µM -62.3% | M14 melanoma; 100 µM -42% | HT29 colon; 100 µM -62% | SNB-75 CNS; 100 µM 1.41% | SNB-19 CNS; 100 µM -0.973% | SK-MEL-5 melanoma; 100 µM -53.1% | UACC-62 melanoma; 100 µM 1.05% | SK-MEL-28 melanoma; 100 µM -34.8%
inactive: DU-145 prostate; 10 µM 111% | DU-145 prostate; 100 µM 10.1% | K-562 leukemia; 10 µM 82.6% | MALME-3M melanoma; 10 µM 108% | MDA-MB-231 breast; 10 µM 109% | MDA-MB-231 breast; 100 µM 13.3% | RXF 393 renal; 10 µM 108% | SF-268 CNS; 10 µM 124% | SF-268 CNS; 100 µM 50.2% | SF-295 CNS; 10 µM 119% | SF-295 CNS; 100 µM 26.3% | SF-539 CNS; 10 µM 102% | UACC-257 melanoma 18.4% [100 µM] | M14 melanoma; 10 µM 103% | HT29 colon; 10 µM 107% | SNB-75 CNS; 10 µM 110% | SNB-19 CNS; 10 µM 109% | PC-3 prostate; 10 µM 97.1% | PC-3 prostate; 100 µM 17.6% | SK-MEL-5 melanoma; 10 µM 102% | UACC-62 melanoma; 10 µM 103% | SK-MEL-28 melanoma; 10 µM 106%
